From PubChem BioAssay
A selection: hits, their analogues and other compounds. The true share with any hit is near 19%.
DT40 TDP1 no CPT – qHTS for Inhibitors of human tyrosyl-DNA phosphodiesterase 1 (TDP1): qHTS in cells in absence of CPT; DT40 Tdp1-/- hTDP1 cells, no CPT, ATP luminescence, 48 h; Potency, µM (doses to about 46.2 µM), actives largely listed as inhibitors; 15% of 420,000 active; AID 686978, 2013; further: nearly all actives have a fitted effect of over 55% in size
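No-CPT arm: Tdp1-/-;hTDP1 DT40 cells (400/well) plus compounds, incubated ≥48 hr at 37 °C. Readout CellTiter-Glo luminescence.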
MCF10A rereplic – A quantitative high throughput screen for small molecules that induce DNA re-replication in MCF 10a normal breast cells | MCF 10A DNA re-replication, Hoechst nuclear intensity, 48 h | Potency, µM (highest dose often 46.1 µM), most hits filed as activators | 2.9% of 350,000 active | AID 624296, 2012; further: nearly all actives have a fitted effect of over 50% in size
Chronic BCR inh – qHTS Assay to Find Inhibitors of Chronic Active B-Cell Receptor Signaling. AID 493014, 2011. Potency, µM (doses to about 46.1 µM), usual class: inhibitors. 0.05% of 340,000 active. ABC-DLBCL IkBa-CBG/CBR reporter, luminescence ratio, 4 h; active means well fitted inhibition curve with a large enough effect in the signal ratio, with a control signal flat, not every such curve was filed as active; inconclusive means small, poorly fitted or top-dose-only effect, or effect the other way, or a change in a side signal; the % refers to the signal ratio
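TMD8 ABC-DLBCL cells carrying doxycycline-inducible green luciferase fused to IkappaBalpha plus unfused red luciferase were exposed to compounds (up to 46 uM) for 4 hrs at 37C. Activity came from the overlap-corrected green/red luminescence ratio.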
TDP1 cell CPT – qHTS for Inhibitors of human tyrosyl-DNA phosphodiesterase 1 (TDP1): qHTS in cells in presence of CPT | chicken DT40 Tdp1-/-;hTDP1 cells + 20 nM CPT, ATP luminescence, 48 h | Potency, µM (top dose mostly 46.2 µM), most hits filed as inhibitors | 12% of 420,000 active | AID 686979, 2013; further: nearly all actives have a fitted effect of over 55% in size
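Chicken DT40 Tdp1-/- cells complemented with human TDP1, 400 cells/well, exposed to compounds plus 20 nM camptothecin for at least 48 h at 37 C; viability read as ATP content by CellTiter-Glo luminescence.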
SW480 rerep – A quantitative high throughput screen for small molecules that induce DNA re-replication in SW480 colon adenocarcinoma cells. SW480 DNA re-replication, Hoechst DNA content imaging, 48 h. Potency, µM (titrated, usually from 46.1 µM), most hits filed as activators. 1.8% of 340,000 active. AID 624297, 2012; further: nearly all actives have a fitted effect of over 55% in size
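Treated cells incubate 48 hr (37 C, 5% CO2), are stained 40 min with Hoechst, and nuclear fluorescence is enumerated; a rise in nuclei with high DNA signal marks re-replication.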
IL1B secr inh – qHTS for Inhibitors of Inflammasome Signaling: IL-1-beta AlphaLISA Primary Screen. THP-1 LPS/ATP IL-1B secretion, AlphaLISA, 16 h; active compounds read low. AID 743279, 2014. activity change, % at 57.5 µM. 4.7% of 360,000 active; in the data active means activity change below about -50%; inconclusive means mostly about -30% to -49%
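THP-1 cells pretreated 1 hr with compounds (up to 57.5 uM final), then stimulated with LPS (250 ng/mL final) plus ATP (1.25 mM final); secreted IL-1B measured by AlphaLISA after 16 hr, decreased signal indicating inhibition.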
A number is an active result; - = inactive; ? = inconclusive; . = no result given; [ ] = dose if it differs, or a comment. Unless noted, the call rests on the fitted dose curve; in most records, active means well fitted curve in the direction sought with a large enough effect; inconclusive means small, poorly fitted or top-dose-only effect, or another doubt; inactive means no such curve, though single readings can be large; an effect the other way counts as inactive or inconclusive.

SMILES	DT40 TDP1 no CPT	MCF10A rereplic	Chronic BCR inh	TDP1 cell CPT	SW480 rerep	IL1B secr inh
CCN(C(=O)COC(=O)c1cccnc1SC)c1c(N)n(Cc2ccccc2)c(=O)[nH]c1=O	-	-	-	-	-	-
CC(C)N(Cc1ccccc1)CC(O)COc1ccc(S(=O)(=O)N2CCOCC2)cc1Cl (centres undefined)	-	-	?	-	-	-
CCC(=O)Nc1ccc(NC(=O)CSc2nnnn2C2CCCC2)cc1C	-	-	-	-	-	-
NC(=O)CN1C(=O)C(O)(CC(=O)/C=C\C=C\c2ccccc2)c2ccccc21 (centres undefined)	?	-	?	?	-	-85.6
CC1CCCCC1NC(=O)COC(=O)c1ccc2c(c1)NC(=O)CS2 (centres undefined)	-	-	-	-	-	-
CSCCC(C(=O)Nc1c(C)cccc1C)N1CCN(c2ccc(C(F)(F)F)cn2)CC1 (centres undefined)	-	.	.	-	.	-
Nc1ccc(NC(=O)CCN2CCOCC2)cc1	-	-	-	-	-	-
O=C(CSC1=Nc2ccccc2C2=NC(Cc3ccccc3)C(=O)N12)Nc1ccccc1F (centres undefined)	?	.	.	23µM	.	.
N#C/C(=C/c1ccc(Cl)cc1)c1nc(-c2ccc(Br)cc2)cs1	-	.	.	-	.	.
CCOc1cc(/C=N/NC(=O)c2ccc(CN3CCOCC3)cc2)ccc1OCc1ccccc1	18µM	-	-	?	-	-
Cc1cccc(N(Cc2cc3ccccc3[nH]c2=O)S(=O)(=O)c2ccccc2)c1	?	-	-	?	?	-
CC1(C(=O)O)CCN1C(=O)COc1ccc(Cl)cc1 (centres undefined)	-	.	.	-	.	-
COc1ccc2nc(-c3ccccc3)[nH]c(=O)c2c1	-	-	.	-	-	-
Cc1ccc(S(=O)(=O)N(C)C)cc1NC(=O)c1cc(S(=O)(=O)N2CCCCC2)ccc1N1CCOCC1	11.6µM	-	-	?	-	-
Cc1ccc(CNC(=O)c2ccc(Cn3c(=O)c4ccccc4n(CC(=O)Nc4c(C)cc(C)cc4C)c3=O)cc2)cc1	4.6µM	.	.	6.5µM	.	.
CCCCOc1cccc(C(=O)Nc2cc(NC(=O)c3ccco3)ccc2OC)c1	20.6µM	.	.	18.4µM	.	.
CSc1oc(-c2ccc(F)cc2)nc1S(=O)(=O)c1ccccc1	-	-	-	-	-	-
CC(C)(C)c1cc(C(=O)N/N=C/c2ccc(-c3ccccc3[N+](=O)[O-])o2)n[nH]1	?	?	-	?	-	-
Cc1ccccc1-c1nc(NC(=O)CSc2ncnc3sc4c(c23)CCCC4)ns1	-	.	.	-	.	.
O=C(Nc1ccc(Cl)cc1)c1ccc(OCC2CCCO2)cc1 (centres undefined)	?	-	-	-	-	-
CCC(=Cc1ccccc1O)c1ccncc1	-	-	.	-	-	-
S=c1[nH]nc(-c2ccco2)n1/N=C/C(Cl)=C/c1ccccc1	15µM	7.3µM	?	?	?	?
Cn1cccc1C(=O)NNC(=O)COc1ccccc1Cl	-	-	-	-	-	?
CCC(C(=O)NCCc1ccc(Cl)cc1)n1ccc2cc(S(=O)(=O)N3CCCCC3)ccc21 (centres undefined)	?	.	.	13µM	.	.
Cc1ccc([N+](=O)[O-])cc1S(=O)(=O)N1CCn2cccc2C1c1ccccc1 (centres undefined)	?	.	?	20.6µM	.	.
SMILES	DT40 TDP1 no CPT	MCF10A rereplic	Chronic BCR inh	TDP1 cell CPT	SW480 rerep	IL1B secr inh
COc1ccc(S(=O)(=O)N2CCc3ccccc32)cc1OC	-	-	-	-	-	?
Cc1ccc2c(c1)[C@H]1[C@H](CO2)[C@H](c2ccccc2)[C@]2(C)C(=O)Nc3ccc(Cl)cc3C(=O)N12	15µM	?	?	?	15µM	?
O=C(N[C@H]1CC[C@H](CCNC(=O)C2CC2)O[C@@H]1CO)c1ccccn1	-	.	.	-	.	-
O=C(COc1ccccc1Br)NC1CC1	-	-	-	-	-	-
O=c1[nH]c(N2CCCCC2)nc2ncn(Cc3ccccc3)c12	?	-	-	?	-	?
CCN(CC(=O)NCc1ccccc1Cl)CC(=O)Nc1c(F)cccc1F	-	-	?	-	-	-
CCCCCCCCCC[N+](C)(C)CC/C=C1/c2ccccc2Sc2ccc(Cl)cc21	3.7µM	?	-	5.2µM	-	-
COc1ccc(CNC(=O)C[C@H]2C[C@H](C(=O)N(C(C)C)C(C)C)[C@@]3(C)c4[nH]c5cc(CCC(=O)N(C)C)ccc5c4CCN3C2=O)cc1OC	?	-	?	-	-	-
CCCCN(CCCNC(=O)C1CCN(S(=O)(=O)N2CCOCC2)CC1)c1ccccc1	13µM	?	?	13µM	-	-
COc1ccc(-c2nc(NC(=O)c3ccco3)sc2C)cc1	23.1µM	.	.	20.6µM	.	-
CCCCN=C1NN=C(c2ccc3c(c2)OCCO3)CS1	-	-	?	-	?	-63
COc1ccc(C(=O)NC(c2ccc(Cl)cc2)c2cc(Cl)c3cccnc3c2O)cc1 (centres undefined)	4.1µM	.	?	3.7µM	.	.
CCCCC(=O)OC1=C(C(=O)c2ccccc2)N(C)S(=O)(=O)c2ccccc21	23.1µM	.	.	?	.	.
COc1ccccc1CNc1ncccn1	-	-	-	-	-	-
CCOC(=O)C1Nc2ccc(OC(F)(F)F)cc2C2C=CCC12 (centres undefined)	?	-	.	?	-	-
S=C(NN=C1CCCCCC1)Nc1ccc(Cl)cc1	29µM	?	-	29µM	-	-
CCOc1ccc(N=C(C)C2=C(O)c3ccccc3C2=O)cc1	?	-	?	-	-	?
COc1ccc(-c2cc(C)no2)cc1S(=O)(=O)N1CCN(c2cccc(C)c2)C(C)C1 (centres undefined)	23µM	?	?	16µM	-	-
Cc1ccc(-c2nnc(CN3CCCCC3C)o2)cc1 (centres undefined)	-	-	?	-	-	-
Cc1ccc(-n2c(SCC(=O)N3CC(=O)Nc4ccccc43)nc3ccccc3c2=O)cc1	?	-	-	?	-	-74
